Results as given in PubChem BioAssay (NCATS).
Results filed as inconclusive are left out. Unmarked numbers belong to inactive results. Activity calls are given as the source filed them. Calls follow the shape of the dose curve; as a rule, active = well fitted inhibition curve with a large enough effect; inconclusive = small, poorly fitted or top-dose-only effect; inactive = flat fitted curve, though single readings scatter.

System: CRL-7250
Test: Cytotoxic Profiling of Annotated Libraries Using Quantitative High-Throughput Screening (AID 1296008); also: nearly all actives have a fitted effect of over 60% in size
Conditions: Five cell lines viability, CellTiter-Glo ATP luminescence, 48-72 h; max response: stronger effect = lower value
In short: (§1)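 Compounds were pin-transferred onto cells and incubated 48 or 72 hr at 37 degree Celsius, 95% humidity. CellTiter-Glo was added, plates sat 10 min at room temperature, then ATP-coupled luminescence was imaged as the viability read-out.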
% is scaled to controls: 0 for no effect and ±100 for the full control effect; potency is read from the fitted curve at half-maximal effect.

Q: For `CC(=O)OC[C@]12[C@H](OC(C)=O)C(=O)[C@@H]3[C@@H](O)[C@@]14O[C@@]3(C)COC(=O)c1cccnc1[C@@H](C)[C@H](C)C(=O)O[C@@H]([C@H](OC(C)=O)[C@@H]2OC(C)=O)[C@]4(C)O`, which outcome is on record?
A: Its outcome is “inactive”.

Q: Which max response does the source give for `C#C[C@]1(O)CC[C@H]2[C@@H]3CC[C@H]4Cc5nc6nc7ccccc7n6cc5C[C@]4(C)[C@H]3CC[C@@]21C` here?
A: Its max response is 1.18%.

Q: Which outcome does the source give for `CN1C(=O)N(c2ccc(C#N)c(C(F)(F)F)c2)C(=O)[C@@]1(CO)c1ccccc1` here?
A: Its outcome is “inactive”.

Q: For `CCCCCn1cc(C(=O)Oc2cccc3cccnc23)c2ccccc21`, which outcome is on record?
A: The outcome was “inactive”.

Q: How did the Potency turn out when `COc1cc(O)c2c(c1)CCC[C@@H](O)[C@H](O)C(=O)/C=C\C[C@H](C)OC2=O` was run?
A: The Potency was 5.08 µM (active).

Q: Which Potency does the source give for `COc1cc(C(=O)N2CC[C@@H](O)[C@@H](N)C2)cc2nc(-c3cc4ccccc4n3CC3CC3)n(C)c12` here?
A: The Potency was 20.9 µM (active).

Q: Which Potency does the source give for `C[C@]12CC[C@H](O)C[C@@H]1CC[C@@H]1[C@@H]2CC[C@]2(C)[C@@H](C3=CC(=O)OC3)CC[C@]12O` here?
A: The Potency was 4.53 µM (active).

Q: With `C[C@]12CC[C@H](O)C[C@@]1(O)CC[C@@H]1[C@@H]2CC[C@]2(C)[C@@H](c3ccc(=O)oc3)CC[C@]12O` as the compound, how does the Potency read?
A: The Potency was 0.0052 µM (active).

Q: `COC(=O)C12C(=O)C(C)(O)C(=O)C1(C)C(C)=CC1C34CCC(OC3=O)C(C)(C)C4CCC12C` (configuration not stated) was tested. Which max response did it give?
A: The max response was -8.47%.

Q: `CC1=CC2OC3CC(O)[C@](C)([C@@]2(C)C(O)C1=O)[C@]31CO1` (some centres not stated) was tested. Which Potency did it give?
A: The Potency was 5.8 µM (active).

Q: With `CN1Cc2c(ccc3c2OCO3)[C@@H]2[C@H]1c1cc3c(cc1C[C@@H]2O)OCO3` as the compound, how does the Potency read?
A: The Potency was 4.04 µM (active).

System: HEK293
Test: as above
Conditions: Five cell lines viability, CellTiter-Glo ATP luminescence, 48-72 h; max response: stronger effect = lower value
In short: as §1

Q: How did the Potency turn out when `CC1=CC(=O)[C@@H](O)[C@@]2(C)C1C[C@H]1OC(=O)[C@H](O)[C@@]3(O)[C@@H](C)[C@@H](O)[C@H](O)C2[C@@]13C` (some centres not stated) was run?
A: The Potency was 2.02 µM (active).

Q: `Fc1cc(F)c2c(c1)C1C=CCC1C(c1cccnc1)N2` (configuration not stated) was tested. Which Potency did it give?
A: The Potency was 23.1 µM (active).

Q: `COC1CC(O[C@H]2CC[C@@]3(C)C(CCC4C3CC[C@]3(C)C(C5=CC(=O)OC5)CCC43O)C2)OC(C)C1OC1OC(COC2OC(CO)C(O)C(O)C2O)C(O)C(O)C1O` (some centres not stated) was tested. Which Potency did it give?
A: The Potency was 1.74 µM (active).

Q: `C[C@@H]1O[C@@H](OC2CCC3(C=O)C(CCC4C3CCC3(C)C(C5=CC(=O)OC5)C(O)CC43O)C2)[C@H](O)[C@H](O)[C@H]1O[C@@H]1O[C@H](CO)[C@@H](O)[C@H](O)[C@H]1O` (some centres not stated) was tested. Which Potency did it give?
A: Its Potency is 3.85 µM (active).

Q: With `C=C1C(=O)CC2OC2(C)CC2OC(=O)C(=C)C2C(O)C1OC(=O)/C(C)=C\C` (configuration not stated) as the compound, how does the Potency read?
A: The Potency was 4.53 µM (active).

Q: For `CCCCCCC1C(=O)O[C@H](C)[C@H](NC(=O)c2cccc(NC=O)c2O)C(=O)O[C@@H](C)[C@@H]1OC(=O)CC(C)C` (some centres not stated), which Potency is on record?
A: The Potency was 0.164 µM (active).

Q: Which Potency does the source give for `C=C(C)[C@@]12O[C@@H]1[C@@]1(C)C(=CC2=O)CC[C@@H](OC(C)=O)[C@@H]1C` here?
A: Its Potency is 3.26 µM (active).

Q: `c1ccc([C@@H]2C[C@H]2NC2CCNCC2)cc1` was tested. Which max response did it give?
A: The max response was -16.2%.

Q: With `CC(C)[C@H]1OC(=O)[C@H](Cc2ccccc2)N(C)C(=O)[C@@H](C(C)C)OC(=O)[C@H](Cc2ccccc2)N(C)C(=O)[C@@H](C(C)C)OC(=O)[C@H](Cc2ccccc2)N(C)C1=O` as the compound, how does the Potency read?
A: The Potency was 6.11 µM (active).

Q: With `CC[C@H](O)[C@@H](C)[C@H]1O[C@@H]1C[C@H](C)/C=C/C=C(\C)[C@H]1OC(=O)C[C@H](O)CC[C@@](C)(O)[C@@H](OC(C)=O)/C=C/[C@@H]1C` as the compound, how does the Potency read?
A: Its Potency is 0.0041 µM (active).

Q: How did the max response turn out when `C=C1C2(C)CC3C(C)(O)C4=CC(=O)OC(C)(C)C4=CCC3(C)C13C(=O)OC(C)C3(O)C2=O` (configuration not stated) was run?
A: Its max response is -2.5%.

Q: `CN(C)[C@@H]1C(=O)C(C(N)=O)=C(O)[C@@]2(O)C(=O)C3=C(O)c4c(O)ccc(Cl)c4[C@@](C)(O)C3C[C@@H]12` (some centres not stated) was tested. Which max response did it give?
A: Its max response is 0.697%.

Q: For `CC(=O)O[C@H]1C[C@]2(O)[C@@H]3CC[C@@H]4C[C@@H](O)CC[C@]4(C)[C@H]3CC[C@]2(C)[C@H]1c1ccc(=O)oc1`, which Potency is on record?
A: The Potency was 0.0461 µM (active).

Q: `C=C(C)C(=O)O[C@H]1[C@@H]2[C@H](C)C(=O)O[C@@H]2C[C@@H](C)[C@@H]2C=CC(=O)[C@]21C` was tested. Which Potency did it give?
A: Its Potency is 3.6 µM (active).

Q: How did the max response turn out when `CCN1C[C@]2(COC)CC[C@H](O)[C@@]34C5C[C@@H]6[C@@H](OC)C[C@@](OC(C)=O)(C5[C@@H]6OC(C)=O)[C@H]([C@H](OC)C23)[C@@H]14` (some centres not stated) was run?
A: Its max response is 3.98%.

Q: How did the max response turn out when `CC(C)[C@H](NC(=O)c1nn(Cc2ccc(F)cc2)c2ccccc12)C(N)=O` was run?
A: The max response was -11.8%.

Q: Which Potency does the source give for `COC1CCCC(C)OC(=O)Cc2cc(O)cc(O)c2C(=O)C1` (configuration not stated) here?
A: Its Potency is 3.6 µM (active).

Q: `C[C@]12CC[C@H](O)C[C@@H]1CC[C@@H]1[C@@H]2CC[C@]2(C)C(=O)CC[C@@H]12` was tested. Which max response did it give?
A: Its max response is -15.1%.

Q: `C#C[C@]1(O)CC[C@H]2[C@@H]3CC[C@H]4Cc5nc6nc7ccccc7n6cc5C[C@]4(C)[C@H]3CC[C@@]21C` was tested. Which Potency did it give?
A: Its Potency is 14.6 µM (active).

Q: How did the Potency turn out when `COc1cc(O)c2c(c1)CCC[C@@H](O)[C@H](O)C(=O)/C=C\C[C@H](C)OC2=O` was run?
A: The Potency was 6.4 µM (active).

Q: Which Potency does the source give for `COc1cc(C(=O)N2CC[C@@H](O)[C@@H](N)C2)cc2nc(-c3cc4ccccc4n3CC3CC3)n(C)c12` here?
A: Its Potency is 14.8 µM (active).

Q: For `C[C@]12CC[C@H](O)C[C@@H]1CC[C@@H]1[C@@H]2CC[C@]2(C)[C@@H](C3=CC(=O)OC3)CC[C@]12O`, which Potency is on record?
A: The Potency was 5.08 µM (active).

Q: With `C[C@]12CC[C@H](O)C[C@@]1(O)CC[C@@H]1[C@@H]2CC[C@]2(C)[C@@H](c3ccc(=O)oc3)CC[C@]12O` as the compound, how does the Potency read?
A: The Potency was 0.0517 µM (active).

Q: `COC(=O)C12C(=O)C(C)(O)C(=O)C1(C)C(C)=CC1C34CCC(OC3=O)C(C)(C)C4CCC12C` (configuration not stated) was tested. Which max response did it give?
A: Its max response is -13.4%.

Q: With `CC1=CC2OC3CC(O)[C@](C)([C@@]2(C)C(O)C1=O)[C@]31CO1` (some centres not stated) as the compound, how does the Potency read?
A: The Potency was 5.17 µM (active).

Q: With `CN1Cc2c(ccc3c2OCO3)[C@@H]2[C@H]1c1cc3c(cc1C[C@@H]2O)OCO3` as the compound, how does the Potency read?
A: The Potency was 3.6 µM (active).
